# Results reported in PubChem BioAssay (NCI).
# Compounds without any hit were thinned out: in the full panel of roughly 79,000, 15% have a hit. Values without a mark were called inactive. The source made the active and inactive calls. No stated cut-off is given here; in the data, active means growth inhibition above about 70%; inactive means the rest.
# Legend:
# [1] = NCI Yeast Anticancer Drug Screen. Data for the rad52 strain (AID 147);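 further: 0% = growth of vehicle-treated control cultures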; settings: S. cerevisiae rad52 mutant growth inhibition, hits give high values
# How it was run: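 Measured: yeast growth inhibition. System: strain with a defined DNA damage repair alteration. Reference: vehicle-treated control cultures.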
# [2] = NCI Yeast Anticancer Drug Screen. Data for the wt1 strain (AID 149);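 further: 0% = growth of vehicle-treated wt1 cultures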; settings: S. cerevisiae wt1 strain (SPY 50644) growth inhibition, hits give high values
# How it was run: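 wt1 yeast, compound-treated; % growth inhibition vs vehicle control.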
# [3] = NCI Yeast Anticancer Drug Screen. Data for the rad50EPP+ strain (AID 151);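 further: 0% = growth of vehicle-treated control cultures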; settings: S. cerevisiae rad50 mutant strain, hits give high values
# How it was run: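 One strain with a rad50 alteration (rad50EPP+) was compound-treated, its growth then compared to that of vehicle controls.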
# [4] = NCI Yeast Anticancer Drug Screen. Data for the mgt1 strain (AID 153); settings: S. cerevisiae mgt1 mutant growth inhibition, hits give high values
# How it was run: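 After exposure of the mgt1 yeast mutant to compound, growth was measured and reported as inhibition compared with vehicle controls.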
# [5] = NCI Yeast Anticancer Drug Screen. Data for the rad50 strain (AID 155);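 further: 0% = growth of vehicle-only cultures of the same strain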; settings: S. cerevisiae rad50 strain growth inhibition, hits give high values
# How it was run: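 Genetically altered yeast (DNA repair pathway); compound treatment; growth inhibition vs vehicle ctrl.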
# [6] = NCI Yeast Anticancer Drug Screen. Data for the mec2-1 strain (AID 157); settings: S. cerevisiae mec2-1 strain, hits give high values
# How it was run: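 Test agents were screened against the mec2-1 yeast strain, with defined DNA repair or cell cycle alteration. Growth was scored as inhibition against vehicle-only controls.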
# [7] = NCI Yeast Anticancer Drug Screen. Data for the rad14 strain (AID 159);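 further: 0% = growth of vehicle-treated control cultures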; settings: S. cerevisiae rad14 strain growth inhibition, hits give high values
# How it was run: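 Test compounds were applied to a repair-deficient yeast strain. Its growth was then compared with that of cultures given vehicle alone, and inhibition was expressed relative to those controls.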
# [8] = NCI Yeast Anticancer Drug Screen. Data for the sgs1 mgt1 strain (AID 161);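 further: 0% = growth of cultures given vehicle only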; settings: S. cerevisiae sgs1 mgt1 strain, hits give high values
# How it was run: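 Genetically altered yeast, compound exposure, growth inhibition relative to vehicle.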
# [9] = NCI Yeast Anticancer Drug Screen. Data for the CLN2oe strain (AID 163);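 further: 0% = growth of vehicle-only control cultures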; settings: S. cerevisiae CLN2oe strain, hits give high values
# How it was run: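 Here, growth inhibition in a cell-cycle-altered yeast strain after compound exposure was quantified against vehicle control growth.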
# [10] = NCI Yeast Anticancer Drug Screen. Data for the cln2 rad14 strain (AID 165);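 further: 0% = growth equal to vehicle treated cultures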; settings: S. cerevisiae cln2 rad14 strain, hits give high values
# How it was run: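 Growth of compound-exposed yeast (cln2 rad14 genotype) measured and expressed as inhibition relative to vehicle.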
# [11] = NCI Yeast Anticancer Drug Screen. Data for the bub3 strain (AID 167); settings: S. cerevisiae bub3 mutant strain, hits give high values
# How it was run: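 Yeast carrying a defined mutation is treated with each compound, and growth is compared with that of vehicle-exposed cells to give inhibition.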
# [12] = NCI Yeast Anticancer Drug Screen. Data for the wt2 strain (AID 169);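 further: 0% = growth of vehicle-treated yeast cultures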; settings: S. cerevisiae wt2 strain growth inhibition, hits give high values
# How it was run: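 Genetically defined yeast strains from a DNA-repair/cell-cycle panel were used. Compound-exposed yeast growth was measured, and the inhibition was calculated relative to vehicle treatment.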
# [13] = NCI Yeast Anticancer Drug Screen. Data for the mlh1 strain (AID 171);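 further: 0% = growth of vehicle-treated control cultures of the same strain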; settings: S. cerevisiae mlh1 strain growth inhibition, hits give high values
# How it was run: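 Here the genetically defined yeast mutant is grown with each compound, and the extent to which its growth falls below that of vehicle-exposed cells is reported.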
# [14] = NCI Yeast Anticancer Drug Screen. Data for the sgs1 strain (AID 173);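 further: 0% = growth of vehicle-only control cultures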; settings: S. cerevisiae sgs1 mutant, hits give high values
# How it was run: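 Relative growth inhibition, referenced to vehicle, was determined in a yeast strain with a defined alteration affecting DNA damage repair or cell cycle control after compound exposure.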
# [15] = NCI Yeast Anticancer Drug Screen. Data for the mlh1 rad18 strain (AID 175); settings: S. cerevisiae mlh1 rad18 strain growth inhibition, hits give high values
# How it was run: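 In this whole-cell yeast screen, a strain with altered DNA damage repair is challenged with compound, and its growth is measured against matched vehicle-treated controls.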
# [16] = NCI Yeast Anticancer Drug Screen. Data for the rad18 strain (AID 177); settings: S. cerevisiae rad18 mutant growth inhibition, hits give high values
# How it was run: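 Screen uses a yeast strain with a defined lesion in DNA damage repair; compound effect is read as loss of growth compared to untreated vehicle cultures.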
# [17] = at 5.0 µM (retest, dose inferred, filed as 0.5)
# [18] = at 50.0 µM (retest, dose inferred, filed as 5.0)
compound,measurement,setting,value
CC(C)(C)C1=CC(=CC=C2C=CN(CCCCCCCCCCCO)C=C2)C=C(C(C)(C)C)C1=O,growth inhibition,[1]; at 1.2 µM,-1%
same,growth inhibition,[1]; at 3.7 µM,95% (active)
same,growth inhibition,[1]; at 11.0 µM,99% (active)
same,growth inhibition,[1]; at 33.0 µM,98% (active)
same,growth inhibition,[1]; at 100.0 µM,98% (active)
same,growth inhibition,[2]; at 1.2 µM,-6%
same,growth inhibition,[2]; at 3.7 µM,46%
same,growth inhibition,[2]; at 11.0 µM,99% (active)
same,growth inhibition,[2]; at 33.0 µM,99% (active)
same,growth inhibition,[2]; at 100.0 µM,99% (active)
same,growth inhibition,[3]; at 1.2 µM,-3%
same,growth inhibition,[3]; at 3.7 µM,-3%
same,growth inhibition,[3]; at 11.0 µM,-2%
same,growth inhibition,[3]; at 33.0 µM,82% (active)
same,growth inhibition,[3]; at 100.0 µM,95% (active)
same,growth inhibition,[4]; at 1.2 µM,-4%
same,growth inhibition,[4]; at 3.7 µM,-4%
same,growth inhibition,[4]; at 11.0 µM,99% (active)
same,growth inhibition,[4]; at 33.0 µM,100% (active)
same,growth inhibition,[4]; at 100.0 µM,99% (active)
same,growth inhibition,[5]; at 1.2 µM,-3%
same,growth inhibition,[5]; at 3.7 µM,48%
same,growth inhibition,[5]; [17],86% (active)
same,growth inhibition,[5]; at 11.0 µM,99% (active)
same,growth inhibition,[5]; at 33.0 µM,98% (active)
same,growth inhibition,[5]; [18],95% (active)
same,growth inhibition,[5]; at 50.0 µM,99.2% (active)
same,growth inhibition,[5]; at 100.0 µM,98% (active)
same,growth inhibition,[6]; at 1.2 µM,-3%
same,growth inhibition,[6]; at 3.7 µM,99% (active)
same,growth inhibition,[6]; [17],99% (active)
same,growth inhibition,[6]; at 11.0 µM,99% (active)
same,growth inhibition,[6]; at 33.0 µM,99% (active)
same,growth inhibition,[6]; [18],99% (active)
same,growth inhibition,[6]; at 50.0 µM,98.7% (active)
same,growth inhibition,[6]; at 100.0 µM,98% (active)
same,growth inhibition,[7]; at 1.2 µM,-4%
same,growth inhibition,[7]; at 3.7 µM,23%
same,growth inhibition,[7]; at 11.0 µM,99% (active)
same,growth inhibition,[7]; at 33.0 µM,99% (active)
same,growth inhibition,[7]; at 100.0 µM,98% (active)
same,growth inhibition,[8]; [17],99% (active)
same,growth inhibition,[8]; [18],89% (active)
same,growth inhibition,[8]; at 50.0 µM,99.3% (active)
same,growth inhibition,[9]; at 1.2 µM,-8%
same,growth inhibition,[9]; at 3.7 µM,10%
same,growth inhibition,[9]; at 11.0 µM,99% (active)
same,growth inhibition,[9]; at 33.0 µM,98% (active)
same,growth inhibition,[9]; at 100.0 µM,97% (active)
same,growth inhibition,[10]; [17],99% (active)
same,growth inhibition,[10]; [18],99% (active)
same,growth inhibition,[10]; at 50.0 µM,99.2% (active)
same,growth inhibition,[11]; at 1.2 µM,-2%
same,growth inhibition,[11]; at 3.7 µM,57%
same,growth inhibition,[11]; [17],94% (active)
same,growth inhibition,[11]; at 11.0 µM,98% (active)
same,growth inhibition,[11]; at 33.0 µM,98% (active)
same,growth inhibition,[11]; [18],99% (active)
same,growth inhibition,[11]; at 50.0 µM,99% (active)
same,growth inhibition,[11]; at 100.0 µM,96% (active)
same,growth inhibition,[12]; at 1.2 µM,-4%
same,growth inhibition,[12]; at 3.7 µM,4%
same,growth inhibition,[12]; at 11.0 µM,99% (active)
same,growth inhibition,[12]; at 33.0 µM,99% (active)
same,growth inhibition,[12]; at 100.0 µM,98% (active)
same,growth inhibition,[13]; at 1.2 µM,-3%
same,growth inhibition,[13]; at 3.7 µM,0%
same,growth inhibition,[13]; at 11.0 µM,99% (active)
same,growth inhibition,[13]; at 33.0 µM,99% (active)
same,growth inhibition,[13]; at 100.0 µM,98% (active)
same,growth inhibition,[14]; at 1.2 µM,-3%
same,growth inhibition,[14]; at 3.7 µM,84% (active)
same,growth inhibition,[14]; at 11.0 µM,99% (active)
same,growth inhibition,[14]; at 33.0 µM,99% (active)
same,growth inhibition,[14]; at 100.0 µM,98% (active)
same,growth inhibition,[15]; [17],98% (active)
same,growth inhibition,[15]; [18],99% (active)
same,growth inhibition,[15]; at 50.0 µM,99.5% (active)
same,growth inhibition,[16]; at 1.2 µM,-4%
same,growth inhibition,[16]; at 3.7 µM,68%
same,growth inhibition,[16]; at 11.0 µM,99% (active)
same,growth inhibition,[16]; at 33.0 µM,98% (active)
same,growth inhibition,[16]; at 100.0 µM,97% (active)
